Experimental data from PubChem BioAssay (NCI).
“And” between values parts separate entries of the source, which are not always exact repeats. Equal entries are not always repeated. About 83,000 compounds went through this panel and 20% of them were active in at least one assay; those are over-represented in the sample as a whole.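 Activity criterion: percent growth below 10, measured after cells in 96-well plates were exposed to a single compound concentration for 48 hours.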 The source made the active and inactive calls.

Assays:
Test in all cases: NCI-60 one-dose screen, 48 h (100 = growth as untreated, 0 = no growth, -100 = all killed)
[1] = system: SK-MEL-2 melanoma; settings: 10 µM unless noted
[2] = system: EKVX NSCLC; settings: 10 µM unless noted
[3] = system: SN12C renal; settings: 10 µM unless noted
[4] = system: UO-31 renal; settings: 10 µM unless noted
[5] = system: TK-10 renal
[6] = system: ACHN renal; settings: 10 µM unless noted
[7] = system: CAKI-1 renal; settings: 10 µM unless noted
[8] = system: A498 renal; settings: 10 µM unless noted
[9] = system: CCRF-CEM leukemia; settings: 10 µM unless noted
[10] = system: MOLT-4 leukemia; settings: 10 µM unless noted
[11] = system: SR leukemia; settings: 10 µM unless noted
[12] = system: RPMI-8226 leukemia; settings: 10 µM unless noted
[13] = system: OVCAR-8 ovarian; settings: 10 µM unless noted
[14] = system: OVCAR-5 ovarian; settings: 10 µM unless noted
[15] = system: OVCAR-4 ovarian; settings: 10 µM unless noted
[16] = system: SK-OV-3 ovarian; settings: 10 µM unless noted
[17] = system: IGROV1 ovarian; settings: 10 µM unless noted
[18] = system: OVCAR-3 ovarian; settings: 10 µM unless noted
[19] = system: HS 578T breast; settings: 10 µM unless noted
[20] = system: NCI/ADR-RES ovarian; settings: 10 µM unless noted

Measured: growth

O=[N+]([O-])c1ccc(C(Br)c2ccc([N+](=O)[O-])cc2)cc1
inactive: [1] 97.6% | [2] 109% | [3] 54.9% | [4] 47.4% | [5]; 10 µM unless noted 97.5% | [6] 98.3% | [7] 92.2% | [8] 101% | [9] 16.3% | [10] 12.5% | [12] 66.1% | [13] 63.2% | [14] 124% | [15] 64.3% | [16] 97.3% | [18] 110% | [19] 107% | [20] 91.5%
active: [11] 7.81% | [17] -53.2%

CCOC(=O)c1cc(CC)sc1NC(=O)CC(C)=O
inactive: [1] 61.5% | [2] 51% | [3] 53% | [4] 40.8% | [5]; 10 µM unless noted 70.9% | [6] 39.9% | [7] 53.1% | [8] 98.7% | [9] 35.5% | [10] 14.4% | [11] 35.1% | [12] 37.4% | [13] 43% | [14] 96.7% | [15] 43.3% | [16] 84.6% | [17] 59.7% | [18] 65.3% | [19] 49.9% | [20] 40%

CC(=O)C1Cc2ccccc2C1=O (stereo not drawn)
inactive: [1] 124% | [2] 80.6% | [3] 98% | [4] 79.5% | [5]; 10 µM unless noted 142% | [6] 97.6% | [7] 82.6% | [8] 110% | [9] 125% | [10] 115% | [11] 108% | [12] 117% | [13] 119% | [14] 101% | [15] 104% | [16] 96.1% | [17] 116% | [18] 112% | [19] 103% | [20] 104%

CC(/C=N/NC(N)=S)Cc1ccc(C(C)C)cc1 (stereo not drawn)
inactive: [1] 54.4% | [2] 80.5% | [3] 69.8% | [4] 45% | [5]; 10 µM unless noted 99.6% | [6] 103% | [7] 58.7% | [8] 51% | [9] 65.9% | [10] 67.7% | [11] 135% | [12] 104% | [13] 79.3% | [14] 86.6% | [15] 29.8% | [16] 85.8% | [17] 25.7% | [18] 77.7% | [19] 71.7% | [20] 64.4%

OC(c1cc(-c2ccc(Cl)cc2)nc2c(Cl)cccc12)C1CCCCN1 (stereo not drawn)
active: [1] -91% | [2] -32.9% | [3] -70.3% | [4] -74.5% | [5]; 10 µM unless noted -75.9% | [6] -65.3% | [7] -72.5% | [8] 9.48% | [9] -59.1% | [10] -57.5% | [11] -39.4% | [12] -17.3% | [13] -75.2% | [14] -70.9% | [15] -85.6% | [16] -73.4% | [17] -73.7% | [18] -95.1% | [19] -47.6% | [20] -70.3%

CC(C)=CCCC(C)C1=C(O)C(=O)C(C)=CC1=O (stereo not drawn)
inactive: [1] 92.9% | [2] 122% | [3] 106% | [7] 88.4% | [8] 92.9% | [14] 97.4% | [16] 97.8% | [19] 94.4% | [20] 95%
active: [4] -98.3% | [5]; 10 µM 5.08% | [5]; 100 µM -99.3% and -84.7% | [6] -39% | [9] -29.2% | [10] -30.1% | [11] -12.4% | [12] -34.2% | [18] -12.5%

Cc1cccc2c(N)c3ccccc3nc12
inactive: [19] 16.5%
active: [1] -28.5% | [2] 1.94% | [3] -9.63% | [4] -53.9% | [5]; 10 µM unless noted -5.29% | [6] -18.6% | [7] -21.9% | [8] -46.5% | [9] 6.63% | [10] 2.71% | [11] 2.95% | [12] -15.4% | [13] -9.82% | [14] 7.56% | [15] 1.48% | [16] -3.15% | [17] -13.2% | [18] -17.3% | [20] -47.5%

O=C(O)c1ccc2c(c1)C(=O)c1ccccc1C2=O
inactive: [1] 105% | [2] 102% | [3] 94.6% | [4] 87% | [5]; 10 µM unless noted 105% | [6] 103% | [7] 96.4% | [8] 71.8% | [9] 108% | [10] 94.4% | [11] 86.4% | [12] 102% | [13] 98.9% | [14] 101% | [15] 96.7% | [16] 98.8% | [17] 116% | [18] 99.3% | [19] 95.6% | [20] 105%
